From PMC7862700, “An all-to-all approach to the identification of sequence-specific readers for epigenetic DNA modifications on cytosine” come the findings set out here.

Common to all, as to assay: DAPPL (digital affinity profiling via proximity ligation, sequencing); 10 mM Tris-HCl pH 7.5, 50 mM NaCl, 1 mM DTT, 4% glycerol, room temperature, 30 min; GST-TFs on glutathione beads, 16-mer random dsDNA library, 0.1% formaldehyde crosslink after washing; high values mean tight binding
Experiment [1] concerns the target T1, FLI1 (Homo sapiens, UniProt Q01543 1-452).
T1 sequence: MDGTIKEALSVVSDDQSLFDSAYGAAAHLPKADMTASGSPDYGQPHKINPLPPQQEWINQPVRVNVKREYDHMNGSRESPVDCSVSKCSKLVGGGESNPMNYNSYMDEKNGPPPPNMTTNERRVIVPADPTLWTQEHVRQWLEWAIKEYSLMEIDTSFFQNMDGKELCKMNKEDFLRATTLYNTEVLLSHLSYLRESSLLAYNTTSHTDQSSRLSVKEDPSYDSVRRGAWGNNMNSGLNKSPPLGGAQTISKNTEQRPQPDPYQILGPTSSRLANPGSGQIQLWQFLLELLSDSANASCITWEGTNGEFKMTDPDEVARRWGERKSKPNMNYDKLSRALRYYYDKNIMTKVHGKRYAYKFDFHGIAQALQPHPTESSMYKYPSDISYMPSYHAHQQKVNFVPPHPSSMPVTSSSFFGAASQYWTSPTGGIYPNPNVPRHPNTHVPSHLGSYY
As to conditions: protein: recombinant; tags: N-terminal GST; dsDNA, one strand shown. The procedure, abridged:
(§1)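 The binding signal reported is, for every hexamer, its read frequency for a factor over its read frequency for the tag-only sample. Reads came from pools of yeast-expressed, GST-fused human transcription factors on glutathione beads, barcoded with DNA and mixed with that sample, which were incubated with 200 nmole of a random double-stranded 16-mer DNA library in Tris/NaCl/DTT/glycerol buffer at room temperature for 30 min. After washing, the pools were crosslinked with 0.1% formaldehyde, proximity-ligated with BsaI/T4 ligase for 1 h at 37 °C, PCR-amplified and sequenced on an Illumina NextSeq500.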

Experiment [2] concerns the target T2, ELK1 (Homo sapiens, UniProt P19419 1-428).
T2 sequence: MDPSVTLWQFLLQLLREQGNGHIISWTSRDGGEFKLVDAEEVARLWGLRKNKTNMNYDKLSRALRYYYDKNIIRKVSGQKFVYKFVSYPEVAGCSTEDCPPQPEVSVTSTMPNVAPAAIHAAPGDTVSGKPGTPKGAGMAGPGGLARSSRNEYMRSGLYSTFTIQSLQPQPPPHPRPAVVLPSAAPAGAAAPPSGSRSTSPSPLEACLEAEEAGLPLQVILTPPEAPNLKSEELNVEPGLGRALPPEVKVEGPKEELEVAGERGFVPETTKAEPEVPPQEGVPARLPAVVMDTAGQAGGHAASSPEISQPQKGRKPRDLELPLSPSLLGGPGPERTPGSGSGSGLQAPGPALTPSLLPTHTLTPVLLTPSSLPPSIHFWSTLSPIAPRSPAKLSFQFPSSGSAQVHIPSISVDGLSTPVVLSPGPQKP
Conditions: protein: recombinant; tags: N-terminal GST; dsDNA, one strand shown. In outline: as §1

In experiment [3] the target is T3, GABPA (Homo sapiens, UniProt Q06546 1-454).
T3 sequence: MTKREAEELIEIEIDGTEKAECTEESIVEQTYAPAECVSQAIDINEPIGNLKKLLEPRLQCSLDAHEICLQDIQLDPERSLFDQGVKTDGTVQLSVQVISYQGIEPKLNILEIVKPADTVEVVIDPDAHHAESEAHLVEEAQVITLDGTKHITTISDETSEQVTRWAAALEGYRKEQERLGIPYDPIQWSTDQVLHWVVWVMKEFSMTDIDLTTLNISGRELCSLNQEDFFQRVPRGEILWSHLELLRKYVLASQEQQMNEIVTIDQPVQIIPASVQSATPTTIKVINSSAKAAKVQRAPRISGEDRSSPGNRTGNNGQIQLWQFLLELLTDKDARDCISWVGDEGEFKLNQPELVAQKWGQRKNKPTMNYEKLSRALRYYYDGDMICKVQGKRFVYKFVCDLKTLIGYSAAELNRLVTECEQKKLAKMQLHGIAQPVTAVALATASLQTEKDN
As to conditions: protein: recombinant; tags: N-terminal GST; dsDNA, one strand shown. The procedure, abridged:
as §1

Experiment [4] has as its target T4, ERG (Homo sapiens, UniProt P11308 1-479).
T4 sequence: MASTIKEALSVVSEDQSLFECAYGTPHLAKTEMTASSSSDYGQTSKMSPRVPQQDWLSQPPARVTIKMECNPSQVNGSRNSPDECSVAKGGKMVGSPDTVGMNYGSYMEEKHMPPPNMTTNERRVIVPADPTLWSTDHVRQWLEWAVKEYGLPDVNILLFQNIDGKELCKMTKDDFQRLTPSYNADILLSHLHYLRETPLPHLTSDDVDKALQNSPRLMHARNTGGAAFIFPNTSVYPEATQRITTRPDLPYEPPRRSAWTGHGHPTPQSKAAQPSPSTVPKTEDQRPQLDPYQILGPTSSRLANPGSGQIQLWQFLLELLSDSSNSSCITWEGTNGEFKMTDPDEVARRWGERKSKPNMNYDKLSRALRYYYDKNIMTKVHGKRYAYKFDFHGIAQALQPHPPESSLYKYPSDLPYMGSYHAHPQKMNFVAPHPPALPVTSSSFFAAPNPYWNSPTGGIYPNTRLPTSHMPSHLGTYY
As to conditions: protein: recombinant; tags: N-terminal GST; dsDNA, one strand shown. In outline:
as §1

Experiment [5] addresses ELF1 (Homo sapiens, UniProt P32519 1-619). As to conditions: protein: recombinant; tags: N-terminal GST; dsDNA, one strand shown. The procedure, abridged:
as §1

In experiment [6] the target is SPI1 (Homo sapiens, UniProt P17947 1-270). As to conditions: protein: recombinant; tags: N-terminal GST; dsDNA, one strand shown. In outline:
as §1

Experiment [7] addresses SPIB (Homo sapiens, UniProt Q01892 1-262). As to conditions: protein: recombinant; tags: N-terminal GST; dsDNA, one strand shown. In outline:
as §1

The target of experiment [8] is T5, ELK3 (Homo sapiens, UniProt P41970 1-407).
T5 sequence: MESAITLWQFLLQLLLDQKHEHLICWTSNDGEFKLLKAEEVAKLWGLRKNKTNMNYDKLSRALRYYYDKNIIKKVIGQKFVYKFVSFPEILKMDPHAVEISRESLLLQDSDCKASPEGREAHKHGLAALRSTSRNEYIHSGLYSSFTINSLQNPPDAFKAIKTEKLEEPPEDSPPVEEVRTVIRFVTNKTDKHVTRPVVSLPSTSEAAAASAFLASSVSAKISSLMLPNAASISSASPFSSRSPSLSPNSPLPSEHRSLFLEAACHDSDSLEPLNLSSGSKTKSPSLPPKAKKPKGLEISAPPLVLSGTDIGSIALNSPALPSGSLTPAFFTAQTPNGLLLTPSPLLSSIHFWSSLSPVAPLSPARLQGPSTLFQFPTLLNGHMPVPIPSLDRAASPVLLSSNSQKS
Conditions: protein: recombinant; tags: N-terminal GST; dsDNA, one strand shown. The procedure, abridged: as §1

Experiment [9] addresses T6, FEV (Homo sapiens, UniProt Q99581 1-238).
T6 sequence: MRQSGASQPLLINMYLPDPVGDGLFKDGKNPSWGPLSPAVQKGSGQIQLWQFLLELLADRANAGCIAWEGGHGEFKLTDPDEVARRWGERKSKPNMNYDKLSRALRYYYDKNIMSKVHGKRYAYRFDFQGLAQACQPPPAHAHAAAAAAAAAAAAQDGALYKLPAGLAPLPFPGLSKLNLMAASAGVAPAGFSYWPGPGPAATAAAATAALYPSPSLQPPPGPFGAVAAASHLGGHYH
As to conditions: protein: recombinant; tags: N-terminal GST; dsDNA, one strand shown. The procedure, abridged:
as §1

Experiment [10] deals with ETV5 (Homo sapiens, UniProt P41161 1-510). Conditions: protein: recombinant; tags: N-terminal GST; dsDNA, one strand shown. The procedure, abridged: as §1
Chain of ETV5 (P41161 whole entry): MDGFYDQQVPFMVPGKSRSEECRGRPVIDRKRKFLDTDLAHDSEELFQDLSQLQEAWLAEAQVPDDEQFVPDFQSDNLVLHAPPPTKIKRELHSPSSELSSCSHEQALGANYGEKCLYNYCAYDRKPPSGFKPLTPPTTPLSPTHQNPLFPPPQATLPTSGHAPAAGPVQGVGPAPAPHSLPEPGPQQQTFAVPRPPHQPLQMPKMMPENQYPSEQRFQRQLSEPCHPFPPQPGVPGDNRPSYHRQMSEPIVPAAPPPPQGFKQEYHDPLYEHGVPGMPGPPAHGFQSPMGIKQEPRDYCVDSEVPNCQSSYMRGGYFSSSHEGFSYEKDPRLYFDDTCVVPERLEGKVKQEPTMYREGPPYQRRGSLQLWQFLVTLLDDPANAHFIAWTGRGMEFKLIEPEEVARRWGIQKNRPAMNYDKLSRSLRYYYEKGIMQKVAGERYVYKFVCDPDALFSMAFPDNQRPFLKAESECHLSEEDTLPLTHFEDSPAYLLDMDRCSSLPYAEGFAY
The target of experiment [11] is HSF1 (Homo sapiens, UniProt Q00613 1-529). Conditions: protein: recombinant; tags: N-terminal GST; chain copies: 3; dsDNA, one strand shown. In outline: as §1
Chain of HSF1 (Q00613 whole entry): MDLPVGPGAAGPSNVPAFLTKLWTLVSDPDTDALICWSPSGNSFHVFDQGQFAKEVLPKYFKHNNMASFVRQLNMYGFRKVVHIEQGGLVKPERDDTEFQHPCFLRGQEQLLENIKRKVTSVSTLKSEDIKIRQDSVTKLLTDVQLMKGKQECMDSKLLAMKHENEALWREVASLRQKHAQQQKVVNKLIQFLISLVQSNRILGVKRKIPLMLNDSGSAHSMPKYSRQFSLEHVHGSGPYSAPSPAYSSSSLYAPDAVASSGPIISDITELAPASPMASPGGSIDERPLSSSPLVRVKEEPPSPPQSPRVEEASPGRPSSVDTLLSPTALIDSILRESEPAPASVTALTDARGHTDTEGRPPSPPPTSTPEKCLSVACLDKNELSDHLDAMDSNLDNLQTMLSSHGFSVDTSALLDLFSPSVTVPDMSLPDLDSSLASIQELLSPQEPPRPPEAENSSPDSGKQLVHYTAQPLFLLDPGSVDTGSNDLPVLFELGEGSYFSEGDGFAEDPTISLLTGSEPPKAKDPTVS
Experiment [12] has as its target T7, SPIC (Homo sapiens, UniProt Q8N5J4 1-248).
T7 sequence: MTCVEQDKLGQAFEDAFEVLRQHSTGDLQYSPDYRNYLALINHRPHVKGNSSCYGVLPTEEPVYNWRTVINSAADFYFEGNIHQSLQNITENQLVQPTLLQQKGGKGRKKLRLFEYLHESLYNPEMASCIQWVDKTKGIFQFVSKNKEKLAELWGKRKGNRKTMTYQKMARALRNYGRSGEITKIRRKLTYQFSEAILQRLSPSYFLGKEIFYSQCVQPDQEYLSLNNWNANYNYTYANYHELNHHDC
As to conditions: protein: recombinant; tags: N-terminal GST; dsDNA, one strand shown. The procedure, abridged: as §1

The target of experiment [13] is ELF4 (Homo sapiens, UniProt Q99607 1-663). As to conditions: protein: recombinant; tags: N-terminal GST; dsDNA, one strand shown. The procedure, abridged:
as §1

Experiment [14] has as its target T8, ELK4 (Homo sapiens, UniProt P28324-2 1-405).
T8 sequence: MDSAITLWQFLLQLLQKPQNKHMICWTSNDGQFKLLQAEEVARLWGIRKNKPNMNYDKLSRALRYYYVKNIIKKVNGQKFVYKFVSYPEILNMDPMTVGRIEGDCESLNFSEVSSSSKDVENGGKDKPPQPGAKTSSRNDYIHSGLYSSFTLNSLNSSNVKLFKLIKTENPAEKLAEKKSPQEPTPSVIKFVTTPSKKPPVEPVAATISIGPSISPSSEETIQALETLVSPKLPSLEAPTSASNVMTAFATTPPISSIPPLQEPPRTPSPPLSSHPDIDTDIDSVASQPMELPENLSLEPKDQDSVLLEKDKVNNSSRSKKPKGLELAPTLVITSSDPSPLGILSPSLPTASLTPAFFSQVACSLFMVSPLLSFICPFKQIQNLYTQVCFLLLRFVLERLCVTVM
As to conditions: protein: recombinant; tags: N-terminal GST; dsDNA, one strand shown. In outline: as §1

Experiment [15] concerns the target T9, ELF3 (Homo sapiens, UniProt P78545 1-371).
T9 sequence: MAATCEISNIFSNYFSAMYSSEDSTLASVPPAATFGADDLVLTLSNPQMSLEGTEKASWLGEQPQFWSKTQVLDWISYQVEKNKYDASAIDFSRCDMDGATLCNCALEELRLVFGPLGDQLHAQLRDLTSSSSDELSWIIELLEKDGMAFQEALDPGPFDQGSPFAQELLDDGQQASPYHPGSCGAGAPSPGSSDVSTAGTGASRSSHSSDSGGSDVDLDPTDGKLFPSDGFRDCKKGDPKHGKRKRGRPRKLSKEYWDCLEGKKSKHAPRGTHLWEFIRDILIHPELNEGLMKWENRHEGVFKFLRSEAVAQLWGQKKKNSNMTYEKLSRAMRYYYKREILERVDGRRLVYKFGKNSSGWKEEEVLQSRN
As to conditions: protein: recombinant; tags: N-terminal GST; dsDNA, one strand shown. In outline: as §1

Experiment [16] addresses CRX (Homo sapiens, UniProt O43186 1-299). As to conditions: protein: recombinant; tags: N-terminal GST; dsDNA, one strand shown. The procedure, abridged:
as §1

The target of experiment [17] is ETV1 (Homo sapiens, UniProt P50549 1-477). As to conditions: protein: recombinant; tags: N-terminal GST; dsDNA, one strand shown. In outline:
as §1

Chain of SPIB (Q01892 whole entry): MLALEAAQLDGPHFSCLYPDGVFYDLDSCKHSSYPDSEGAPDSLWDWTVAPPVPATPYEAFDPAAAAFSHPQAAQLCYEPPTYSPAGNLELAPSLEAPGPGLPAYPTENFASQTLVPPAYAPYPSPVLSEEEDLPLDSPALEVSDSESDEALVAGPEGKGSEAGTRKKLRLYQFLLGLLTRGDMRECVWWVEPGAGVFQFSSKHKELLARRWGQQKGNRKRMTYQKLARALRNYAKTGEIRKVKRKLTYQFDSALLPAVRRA
Chain of CRX (O43186 whole entry): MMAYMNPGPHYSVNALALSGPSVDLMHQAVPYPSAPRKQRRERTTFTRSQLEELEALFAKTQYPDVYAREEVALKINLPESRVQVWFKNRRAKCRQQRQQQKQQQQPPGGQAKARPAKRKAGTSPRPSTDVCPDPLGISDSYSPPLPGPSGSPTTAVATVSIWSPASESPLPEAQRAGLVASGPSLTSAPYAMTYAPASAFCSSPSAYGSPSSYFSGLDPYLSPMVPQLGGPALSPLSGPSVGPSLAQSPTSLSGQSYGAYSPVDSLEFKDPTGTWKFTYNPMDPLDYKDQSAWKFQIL
Chain of ETV1 (P50549 whole entry): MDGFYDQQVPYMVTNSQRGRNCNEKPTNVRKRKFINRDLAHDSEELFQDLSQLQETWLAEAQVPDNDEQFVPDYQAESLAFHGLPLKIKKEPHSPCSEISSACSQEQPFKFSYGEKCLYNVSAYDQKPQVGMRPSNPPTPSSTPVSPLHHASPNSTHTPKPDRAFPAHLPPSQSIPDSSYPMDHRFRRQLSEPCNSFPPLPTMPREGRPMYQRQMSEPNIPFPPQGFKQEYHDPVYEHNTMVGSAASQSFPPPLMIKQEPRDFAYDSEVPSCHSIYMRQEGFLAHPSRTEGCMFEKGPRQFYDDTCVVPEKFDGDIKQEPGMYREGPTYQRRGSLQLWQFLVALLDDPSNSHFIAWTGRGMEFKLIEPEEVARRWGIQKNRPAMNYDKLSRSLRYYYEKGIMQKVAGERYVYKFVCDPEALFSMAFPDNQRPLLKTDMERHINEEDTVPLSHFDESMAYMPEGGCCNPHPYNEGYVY
Chain of ELF4 (Q99607 whole entry): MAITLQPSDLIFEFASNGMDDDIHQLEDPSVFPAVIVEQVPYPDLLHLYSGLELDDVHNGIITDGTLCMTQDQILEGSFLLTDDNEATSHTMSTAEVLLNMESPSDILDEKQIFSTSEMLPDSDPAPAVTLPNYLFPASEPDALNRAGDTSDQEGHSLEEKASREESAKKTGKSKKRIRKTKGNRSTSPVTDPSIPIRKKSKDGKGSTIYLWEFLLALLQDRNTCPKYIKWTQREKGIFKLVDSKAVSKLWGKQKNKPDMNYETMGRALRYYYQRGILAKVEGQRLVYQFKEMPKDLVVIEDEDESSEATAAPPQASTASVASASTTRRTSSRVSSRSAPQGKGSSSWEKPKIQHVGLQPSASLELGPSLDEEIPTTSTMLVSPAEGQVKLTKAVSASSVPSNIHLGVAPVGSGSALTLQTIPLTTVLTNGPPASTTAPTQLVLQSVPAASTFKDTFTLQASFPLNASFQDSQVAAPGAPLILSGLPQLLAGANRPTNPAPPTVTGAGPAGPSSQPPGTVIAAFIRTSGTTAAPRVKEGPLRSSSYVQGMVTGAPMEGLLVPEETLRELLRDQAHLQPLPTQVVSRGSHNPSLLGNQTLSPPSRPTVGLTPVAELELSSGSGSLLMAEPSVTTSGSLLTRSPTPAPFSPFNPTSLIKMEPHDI
Chain of ELF1 (P32519 whole entry): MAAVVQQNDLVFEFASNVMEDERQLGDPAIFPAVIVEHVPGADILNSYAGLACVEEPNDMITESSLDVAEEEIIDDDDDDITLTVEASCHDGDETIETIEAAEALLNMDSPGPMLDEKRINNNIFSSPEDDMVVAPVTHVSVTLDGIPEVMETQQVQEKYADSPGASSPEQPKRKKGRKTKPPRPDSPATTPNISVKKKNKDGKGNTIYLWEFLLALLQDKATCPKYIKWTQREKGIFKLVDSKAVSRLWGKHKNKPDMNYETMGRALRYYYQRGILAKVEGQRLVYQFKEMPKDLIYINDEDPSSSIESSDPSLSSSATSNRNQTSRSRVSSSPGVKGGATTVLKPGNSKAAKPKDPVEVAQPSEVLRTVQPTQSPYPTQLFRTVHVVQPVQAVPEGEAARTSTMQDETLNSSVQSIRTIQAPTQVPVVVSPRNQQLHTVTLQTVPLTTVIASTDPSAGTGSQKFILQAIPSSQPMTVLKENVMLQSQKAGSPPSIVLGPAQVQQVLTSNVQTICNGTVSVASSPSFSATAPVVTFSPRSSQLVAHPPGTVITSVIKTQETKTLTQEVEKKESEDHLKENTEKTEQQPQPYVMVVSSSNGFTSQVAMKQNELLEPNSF

As to TGGTTA, the binding signal in [1] is 1.17 fold enrichment (6-mer frequency, TF over GST control); in experiment [2] it was 1.08 fold enrichment (6-mer frequency, TF over GST control); in experiment [3], 1.09 fold enrichment (6-mer frequency, TF over GST control); in experiment [4] it was 1.13 fold enrichment (6-mer frequency, TF over GST control); in [5], 1.1 fold enrichment (6-mer frequency, TF over GST control); in experiment [6], 1.15 fold enrichment (6-mer frequency, TF over GST control). The binding signal was 1.12 fold enrichment (6-mer frequency, TF over GST control) in experiment [7]; 1.13 fold enrichment (6-mer frequency, TF over GST control) in [8]; 1.05 fold enrichment (6-mer frequency, TF over GST control) in [9]; 1.03 fold enrichment (6-mer frequency, TF over GST control) in [10]; 1.03 fold enrichment (6-mer frequency, TF over GST control) in experiment [11]; 1.25 fold enrichment (6-mer frequency, TF over GST control) in [12]. The binding signal in experiment [13] was 1.02 fold enrichment (6-mer frequency, TF over GST control); in experiment [14], 1.06 fold enrichment (6-mer frequency, TF over GST control); in experiment [15], 1.16 fold enrichment (6-mer frequency, TF over GST control); in [16] it was 1.15 fold enrichment (6-mer frequency, TF over GST control); in [17], 1.01 fold enrichment (6-mer frequency, TF over GST control).
